According to PubChem BioAssay (EPA / NIEHS):
Activity calls are given as the source filed them. How the source made its calls: active means hit-call score of the fitted dose curve at least 0.9, where 1 is the maximum; inactive means score below 0.9.

Tested on: not listed separately
Assay: ATG_DR4_LXR_CIS: Attagene CIS-FACTORIAL HepG2 Assay for human Liver X Receptor (LXR), DR4 submotif (AID 2282929)
Conditions: HepG2 Attagene DR4 cis-reporter, mRNA transcription; actives raise or lower the signal
How it was run: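 The endpoint is DR4-element-driven reporter transcripts after 24 h chemical exposure of transfected HepG2 cells. These were measured via RT-PCR and capillary electrophoresis, and gain or loss of signal was fitted relative to DMSO controls.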

Structure (SMILES)	outcome
CCCC(C)C=O (stereo not given)	inactive
BrC1CCC(Br)C(Br)CCC(Br)C(Br)CCC1Br (stereo not given)	inactive
CCCCCCCCC=O	inactive

Target: Aryl hydrocarbon receptor (Homo sapiens) (UniProt P35869)
Sequence (P35869 whole entry, looked up): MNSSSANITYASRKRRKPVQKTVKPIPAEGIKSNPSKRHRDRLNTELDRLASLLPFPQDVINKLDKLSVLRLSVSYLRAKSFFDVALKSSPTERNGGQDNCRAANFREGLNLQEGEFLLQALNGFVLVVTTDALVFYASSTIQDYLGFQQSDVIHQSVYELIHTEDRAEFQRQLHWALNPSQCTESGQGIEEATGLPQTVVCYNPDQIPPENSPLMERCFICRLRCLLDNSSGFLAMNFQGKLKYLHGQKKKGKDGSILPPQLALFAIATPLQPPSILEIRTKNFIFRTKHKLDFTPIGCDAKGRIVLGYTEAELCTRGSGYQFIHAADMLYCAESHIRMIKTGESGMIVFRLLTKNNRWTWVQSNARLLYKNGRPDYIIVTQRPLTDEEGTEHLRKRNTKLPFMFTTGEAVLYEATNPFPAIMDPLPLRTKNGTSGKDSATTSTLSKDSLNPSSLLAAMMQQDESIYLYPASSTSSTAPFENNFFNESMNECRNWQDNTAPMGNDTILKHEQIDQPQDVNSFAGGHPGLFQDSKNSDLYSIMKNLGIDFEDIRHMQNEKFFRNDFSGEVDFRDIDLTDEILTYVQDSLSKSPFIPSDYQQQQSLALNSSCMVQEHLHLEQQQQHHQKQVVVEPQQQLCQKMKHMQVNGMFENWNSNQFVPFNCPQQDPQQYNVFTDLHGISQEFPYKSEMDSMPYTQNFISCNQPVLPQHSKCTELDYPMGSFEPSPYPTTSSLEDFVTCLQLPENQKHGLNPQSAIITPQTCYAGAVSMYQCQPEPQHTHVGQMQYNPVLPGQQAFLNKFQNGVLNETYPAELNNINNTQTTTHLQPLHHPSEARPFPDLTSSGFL
Assay: ATG_Ahr_CIS: Attagene CIS-FACTORIAL HepG2 Assay for human Aryl Hydrocarbon Receptor (Ahr) (AID 2282930)
Conditions: HepG2 AhR cis-factorial reporter transcription; actives raise or lower the signal
How it was run: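 Following 24 h of chemical dosing, transfected HepG2 liver cells with cis-driven reporter units were lysed for RNA; reporter mRNA was quantified via RT-PCR and capillary electrophoresis, and responses fitted bidirectionally from DMSO.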

Structure (SMILES)	AC50	outcome
CO[Si](C)(OC)c1ccccc1	130 µM (active)	
C=CCOC(=O)CCC1CCCCC1		inactive
C=C(C)[C@@H]1CC[C@@H](C)C[C@@H]1O		inactive
CCCCCCCCCCCCCCCCCC(=O)OCC(CC)CCCC (stereo not given)		inactive
Clc1sc(Cl)c(Cl)c1Cl		inactive
CN(C)CCCN		inactive
CC(=O)O[C@H](CC(=O)[O-])C[N+](C)(C)C		inactive
CCCC(C)C=O (stereo not given)		inactive
CCN(CC)c1ccc2c(-c3ccccc3C(=O)O)c3ccc(=[N+](CC)CC)cc-3oc2c1		inactive
CC1CC(OC(=O)c2ccccc2O)CC(C)(C)C1 (stereo not given)		inactive
Cc1cccc(C)c1[N+](=O)[O-]		inactive
NNc1nc(-c2ccc(N)cc2)cs1		inactive
CCCCc1ccc(N)cc1		inactive
CCC(C)CCCC(C)(C)O (stereo not given)		inactive
CC(CCO)CCCC(C)(C)O (stereo not given)		inactive
CC(=O)O[C@]1(C(C)=O)CC[C@H]2[C@@H]3C[C@H](C)C4=CC(=O)CC[C@]4(C)[C@H]3CC[C@@]21C		inactive
CC[C@]12CCCN3CCc4c(n(c5ccccc45)[C@@](O)(C(=O)OC)C1)[C@@H]32		inactive
BrC1CCC(Br)C(Br)CCC(Br)C(Br)CCC1Br (stereo not given)		inactive
Nc1cc(N)cc(C(=O)O)c1		inactive

Structure (SMILES)	AC50	outcome
ClCCCl		inactive
Cc1ccc(Nc2ccc(O)c3c2C(=O)c2ccccc2C3=O)cc1		inactive
c1ccc2sc(SN(C3CCCCC3)C3CCCCC3)nc2c1	49.1 µM (active)	
COc1nc(C)nc(N)n1		inactive
COc1cc(C=O)ccc1OC(=O)C(C)C		inactive
CCCCCCCCCC=O		inactive
S=C(S)NCCNC(=S)S		inactive
Cc1ccccc1C=O	53.5 µM (active)	
OCc1cccnc1		inactive
O=C(O)c1cccc(C(F)(F)F)c1		inactive
CC(=O)OCCOC(C)=O		inactive
O=C(OCc1ccccc1)C(=O)OCc1ccccc1		inactive
O=Nc1ccc(Nc2ccccc2)cc1	33.4 µM (active)	
CC(C=O)Cc1ccc(C(C)C)cc1 (stereo not given)		inactive
CC(C)=CCO		inactive
Nc1cc([N+](=O)[O-])ccc1O	100 µM (active)	
O=C(O)Cc1cccc2ccccc12		inactive
CCC/C=C/C=O		inactive
